# Reference: PubChem BioAssay (NCI)
# Compounds without any hit were thinned out: in the full panel of roughly 83,000, 20% have a hit.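 Step 1: grow cells in 96-well plates. Step 2: add test compound at a single concentration. Step 3: incubate 48 h. Step 4: record percent growth.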 Active and inactive are the calls of the source.
# Test system: NCI-H322M lung
# Assay: NCI-60 one-dose screen, 48 h (100 = growth as untreated, 0 = no growth, -100 = all killed)
# Conditions: 10 µM unless noted
# Description: Growth inhibition of the NCI-H322M human Non-Small Cell Lung tumor cell line is measured as a screen for anti-cancer activity. Cells are grown in 96 well plates and exposed to the test compound for 48 hours. Compounds are tested at a single concentration, which is 10^-5 M for most compounds. The reported endpoint is percent growth (GI% or GIPRCNT), where numbers from 0 - 100% represent growth inhibition, and numbers from -100% - 0 represent cell death. For example, a value of 40 represents 60% growth inhibition. A value of 0 means no net growth occurred over the course of the experiment. A value of -40 indicates 40% of cells at the beginning of the experiment died by the end of the experiment. A value of -100 means all cells are dead at the end of the experiment.
# NCI-60 Human Tumor Cell Lines Screen was performed using the standard one-dose NCI protocol, which is described in more detail at https://dtp.cancer.gov/discovery_development/nci-60/default.htm.
# Compounds with GIPRCNT values below 10 were considered active. Activity score was based on GIPRCNT using the following formula: […]
# Score is 0 for GIPRCNT values of 100 or above, 50 for GIPRCNT values of 0, and 100 for GIPRCNT values of -100.
row,Compound,growth
1,COc1cc(/C=N/NC(=O)c2cn(C3CC3)c3c(OC)c(N4CC5CCCNC5C4)c(F)cc3c2=O)ccc1O (stereo not given),55.4% (inactive)
2,CN(C)CCNC(=O)c1ccc(-c2nc3ccc4[nH]ncc4c3c3c2CCC3)cc1,6.34% (active)
3,COc1cc(OC)c(S(N)(=O)=O)cc1C(=O)/C=C/c1ccc(Cl)cc1,16.3% (inactive)
4,COc1cc(Cn2cc3c(c2)-c2onc(CN4CCCC4)c2CC3)cc(OC)c1OC,90.6% (inactive)
5,CC(=O)N1C(=S)NC(=O)C1CC(C)C (stereo not given),97.6% (inactive)
6,CS(=O)(=O)Nc1cc(-c2ccc3ncc(C#N)c(NCc4ccccc4)c3c2)cnc1Cl,16.5% (inactive)
7,CCCn1cnc2c(c1=N)C(c1ccc(Cl)cc1)c1sc3c(CC)cccc3c1O2 (stereo not given),45.8% (inactive)
8,O=C(CCC(=O)N1CCOCC1)OCCCCCCSc1ccc([N+](=O)[O-])c2nonc12,45.6% (inactive)
9,CC/C(=C/c1cc(OC)ccc1O)c1ccc2cc(OC)ccc2[o+]1,84.2% (inactive)
10,COc1ccc(-c2nn(-c3ccc(S(C)(=O)=O)cc3)cc2/C=N/O)cc1,108% (inactive)
11,C=C(C=O)[C@@H]1CC[C@]2(COC(C)=O)CC[C@]3(C)C(CC[C@@H]4[C@@]5(C)CC[C@H](OC(C)=O)C(C)(C)[C@@H]5CC[C@]43C)[C@@H]12 (stereo not given in full),40.5% (inactive)
12,CCOC(=O)c1c(N)c(C#N)cn1-c1cc(OC)c(OC)c(OC)c1,101% (inactive)
13,COc1cccc(O)c1/C=C(/C)c1ccc2c(OC)cccc2[o+]1,103% (inactive)
14,Cc1cc(C)n(C(=O)c2sc(=S)n(-c3ccccc3)c2N=Nc2c(N)n[nH]c2N)n1,101% (inactive)
15,Oc1[nH]c2ccccc2c1Nn1c(N=N/C=c2/ccc3c(c2)C=NN=3)n[nH]c1=S,107% (inactive)
16,C[C@H]1c2[nH]c3ccccc3c2C[C@H]2C(=O)N(CCCCCCC(=O)NO)CC(=O)N21,84.9% (inactive)
17,COc1cccc2cc(-c3cc4ccccc4[nH]3)/c(=N\NC(=O)c3ccc(Cl)cc3)oc12,41.5% (inactive)
18,Cc1ccc(CSc2nc(-c3ccc(Cl)cc3)c(C#N)c(N3CCNCC3)n2)cc1,89% (inactive)
19,CC(=O)c1ccc(Nc2nc(SCC(C)C)nc(-c3ccc(F)cc3)c2C#N)cc1,116% (inactive)
20,CCO/C=N/C1=C(C#N)C(c2ccc(OC)cc2)c2sc3c(C)cccc3c2O1 (stereo not given),45.7% (inactive)

row,Compound,growth
1,CCCCCc1ccc(S(=O)(=O)Nc2cc(-c3csc(NC(=O)CN4CCN(C)CC4)n3)ccc2OC)cc1,5.27% (active)
2,NC(N)=Nc1ccc(Oc2cccc(Nc3ccc(Cl)c(C(F)(F)F)c3)c2)cn1,-25.9% (active)
3,CCOc1ccc(NC2=C(Cl)C(=O)c3nc(C)ccc3C2=O)cc1,32.4% (inactive)
4,NC(N)=Nc1ccc(Oc2cccc(NC(N)=Nc3ccc(I)cc3F)c2)cn1,53.1% (inactive)
5,COc1cc(-c2nn(C(C)(C)C)cc2-c2ccnc(NCCCNS(=O)(=O)c3ccc(F)cc3)n2)ccc1Cl,87.4% (inactive)
6,Cn1ccnc1C(=O)/C=C/c1ccc(CNC(=O)c2ccc(Cl)cc2)cc1,6.29% (active)
7,CNC1CCc2c(sc(NC(=O)c3ccc(C(C)(C)C)cc3)c2C(N)=O)C1 (stereo not given),66.4% (inactive)
8,O=S(=O)(Oc1ccc(-c2nnc(Nc3ccccc3)s2)cc1)C(F)(F)C(F)(F)C(F)(F)C(F)(F)C(F)(F)C(F)(F)F,113% (inactive)
9,CCOc1ccc(C(=O)Nc2ncc(Cc3ccc(F)cc3)s2)cc1,55.3% (inactive)
10,Nc1nc(-c2cccc([N+](=O)[O-])c2)c(N=Nc2ccccc2)s1,76.2% (inactive)
11,CCNC(=O)N1CCc2cc(OC)c(OCCc3ccc(OC)cc3)cc2C1c1ccc([N+](=O)[O-])cc1C (stereo not given),45.4% (inactive)
12,COc1cc(-c2nn(C(C)(C)C)cc2-c2ccnc(NCCCNS(=O)(=O)c3ccccc3)n2)ccc1Cl,87.2% (inactive)
13,COc1cc2nc(Cl)nc(Nc3cccc(C4=Nc5c(N)nc(N)nc5NC(c5ccc6c(c5)OCO6)C4)c3)c2cc1OC (stereo not given),83.4% (inactive)
14,NC(=O)c1cccc(C#CCNC[C@H]2C[C@@H](n3ccc4c(Cl)ncnc43)[C@H](O)[C@@H]2O)c1,94.2% (inactive)
15,O=C(/C=C/c1ccc(F)cc1)c1ccc(O)cc1,121% (inactive)
16,C#CCC#CCN1CCC[C@H]1C(=O)NCC(=O)OC,101% (inactive)
17,COc1ccc(-c2nc3cc(Cl)c(Cl)cc3n2CC(=O)N=Nc2c(O)[nH]c3ccc(OC)cc23)cc1,80.4% (inactive)
18,NC(N)=Nc1ccc(Oc2cccc(Nc3ccc(Cl)c(C(F)(F)F)c3)c2)cc1,61.9% (inactive)
19,Cc1ccc(-c2nn(-c3ccccc3)cc2/C=C/C(=O)c2ccc(NC(=O)CCCCCCC(=O)NO)cc2)cc1,83.9% (inactive)
20,COc1ccc(S(=O)(=O)NCCCNc2nccc(-c3[nH]c(-c4ccccc4)nc3-c3ccc(Cl)c(O)c3)n2)cc1,96.5% (inactive)
